Assay results reported in PubChem BioAssay AID1458 (National Center for Advancing Translational Sciences (NCATS), 2008).
In all, about 210,000 compounds went through this assay and about 5,900 (2.8%) were called active. Inconclusive results (about 5%) are left out. The sample holds actives, similar compounds and a random draw of the others, so the mix is not that of the screen. A number with no mark means an inactive call. Calls follow the shape of the dose curve; as a rule, active = well fitted activation curve with a large enough effect; inconclusive = small, poorly fitted or top-dose-only effect; inactive = no such curve, though single readings can be large or run the other way.

Test: qHTS Assay for Enhancers of SMN2 Splice Variant Expression; also: nearly all actives have a fitted effect of over 55% in size; as to activity change, positive = activation: % of control where 0% means no effect
Conditions: HEK293 SMN2-luciferase splicing reporter, luminescence, 30-36 h; series mostly up to 46.1 µM; activity change, positive = activation: at the top concentration
How it was run: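 HEK293 cells carry an SMN2 minigene-luciferase reporter in which exon 7 inclusion puts luciferase in frame. Cells were seeded at 2000 cells/well, attached for 10-12 hours, then exposed to compounds for 30-36 hours at 37C before ONE-Glo luminescence.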
Potency is read from the fitted curve at half-maximal effect.

Row | Compound | activity change, positive = activation | Potency
1 | CC(c1ccco1)N(C(=O)Nc1ccccc1)C1CCCCC1 (stereo not drawn) | 1.7% | –
2 | Cc1ccc(N2CC(c3nnc(Cc4ccccc4Cl)o3)CC2=O)cc1 (stereo not drawn) | 9.41% | –
3 | CCCc1ccc(-c2csc(NC(=O)Cc3cccs3)n2)cc1 | -91.3% | –
4 | COc1cccc(C(=O)Nc2ccc3oc(-c4ccc5ccccc5c4)nc3c2)c1 | 6.04% | –
5 | CCOc1ccc(S(=O)(=O)N(CC(=O)NCCSCc2ccc(C)cc2)c2ccccc2)cc1 | -13.4% | –
6 | Cc1cc2c(cc1C)C(c1cccc(OC(C)C)c1)CC(=O)N2 (stereo not drawn) | 5.65% | –
7 | FC(F)(F)c1cnc(Oc2ccccc2-c2nnc(-c3ccc(Cl)cc3)o2)c(Cl)c1 | -27.6% | –
8 | CCNC(=O)N1CCNC(=O)C1CC(=O)Nc1ccc(C(=O)OCC)cc1 (stereo not drawn) | -30.7% | –
9 | Cc1cc(-c2csc(N)n2)c(C)n1-c1ccccc1 | – | 12.6 µM (active)
10 | COc1ccc(C2=NC3(CCCCC3)N(CC(=O)Nc3ccc(C(C)C)cc3)C2=O)cc1 | 2.69% | –
11 | Cc1ccccc1Nc1nnc(SCC(=O)c2cc3ccccc3o2)s1 | -3.61% | –
12 | O=C(CSc1oc(-c2ccco2)nc1S(=O)(=O)c1ccc(Cl)cc1)c1ccccc1 | 11.5% | –
13 | O=C(Nc1cccc(NC(=O)c2ccc(Br)cc2)c1)c1ccccc1 | 1.19% | –
14 | COc1ccccc1-c1nnc(SCC(=O)Nc2cc(C)on2)o1 | -3.86% | –
15 | CC(C)[C@@H]1NC(=O)[C@H](Cc2ccccc2)NC(=O)[C@@H](CC(=O)O)NC(=O)CNC(=O)[C@H](CCCNC(=N)N)NC1=O | -22.6% | –
16 | Cc1cc(NC(=O)CCC2COc3ccccc3O2)no1 (stereo not drawn) | – | 12.6 µM (active)
17 | Cc1nn(CCOc2ccccc2)c(=O)n1-c1ccccc1F | – | 17.8 µM (active)
18 | Cc1cc(C)cc(NC(=O)Cn2c(=O)c3ccccc3n3nncc23)c1 | 7.67% | –
19 | Cc1ccnc(NC(=O)CCCOc2ccccc2)c1 | -24.8% | –
20 | COc1cc(OC)cc(C(=O)Nc2c(C(=O)Nc3ccc(F)cc3)oc3ccccc23)c1 | 0.56% | –
21 | O=C(CSc1oc(-c2ccco2)nc1S(=O)(=O)c1ccccc1)c1ccc(Cl)cc1 | 5.8% | –
22 | CC1=C(C(N)=O)C(c2ccc3c(c2)OCO3)n2nc(-c3cccc(C)c3)nc2N1 (stereo not drawn) | 11.9% | –
23 | Cc1ccc(-c2nc3ccccc3[nH]2)cc1N | – | 3.16 µM (active)
24 | CC(C)C(=O)OCC(=O)Nc1ccc2c(c1)CCC2 | 10.6% | –
25 | Cc1ccc(N/C=C/C(=O)c2ccccc2)cc1C | – | 2.51 µM (active)
26 | O=C(Cn1nc(C(F)(F)F)c2c1CCC2)NCc1ccc(F)cc1 | -17.5% | –
27 | CSCCC(NS(=O)(=O)c1ccc2c(c1)oc(=O)n2C)C(=O)NCc1ccccc1 (stereo not drawn) | -3.7% | –
28 | c1ccc2sc(SCCSc3nc4ccccc4s3)nc2c1 | -8.26% [at 9.22 µM] | –
